Source: PubChem BioAssay
PHOSPHO1 block: PHOSPHO1 (human) inhibition. Q8TCT1. 290,000 compounds, 1.1% hits. recombinant PHOSPHO1, absorbance phosphatase assay. inhibition, % at 13.3 µM; in the data active means inhibition above about 60%
PvdQ inh: P. aeruginosa PvdQ acylase inhibition. purified PvdQ acylase, fluorescence plate reader. inhibition, % at 10 µM. 340,000 compounds, 0.063% hits; in the data active means inhibition above about 30%, passing the limit was not always enough;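 further: 0% = vehicle neutral wells and 100% = reference inhibitor wells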
HDAC3 inh: inhibitors of human histone deacetylase 3 | AID 2718 | 320,000 compounds, 0.15% hits | O15379 | inhibition, % at 8.3 µM | recombinant HDAC3, fluorogenic peptide/trypsin coupled, fluorescence; in the data active means inhibition above about 26%, passing the limit was not always enough
p-CIP stab down: p/CIP protein destabilization | 290,000 compounds, 0.01% hits | Q05BA5 | F442A p/CIP-EGFP cells, EGFP fluorescence, 16 h | decrease of EGFP signal, % at 10 µM;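 active means EGFP signal decrease of at least 30% at 10 µM or well 3 SD below plate mean, unless failing retest; inactive means the rest, including hits failing retest or dose response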
SUMO Mot1 rescue: SUMOylation pathway inhibition by Mot1-301 growth rescue | S. cerevisiae Mot1-301 growth rescue, ATP luminescence, 38.5C; percent above DMSO median, 100 means doubled | growth rescue, % at 18.8 µM | 320,000 compounds, 1% hits;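 active means every valid replicate shows activation above 250% relative to neutral control wells; inactive means the rest, any valid replicate at or below 250%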;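 further: OY570 slx delta 5 strain wells were the positive control but not used for scaling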
JMJD2C inh: human JMJD2C demethylase inhibition | AID 2099 | GST-JMJD2C(1-420) H3K9me3 demethylation, DELFIA europium | inhibition, % at 2.35 µM | 330,000 compounds, 0.069% hits | Q9H3R0;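 active means more than half of a compound's replicate wells show inhibition beyond 50%, single wells judged on their own value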;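 further: signal counts dimethyl H3K9 product captured on neutravidin plate; 0% = median of DMSO wells and 100% = 0.3 times that DMSO median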
Starred values were filed as active, the others as inactive. Compounds with a hit are over-represented: about 2.2% of the library has one in this group of screens.

`CCSCCOC(=O)C1=C(C)NC2=C(C(=O)CCC2)C1c1coc2ccccc2c1=O` (stereo not drawn) gave PHOSPHO1 block 63*, PvdQ inh 2, HDAC3 inh 3, p-CIP stab down -3, SUMO Mot1 rescue -9 and JMJD2C inh -8.
O=C1c2cccc3c([N+](=O)[O-])ccc(c23)C(=O)N1c1ccc(Cl)cn1 was read as PHOSPHO1 block 93*, PvdQ inh 11, HDAC3 inh 2, p-CIP stab down -179, SUMO Mot1 rescue 160 and JMJD2C inh 3.
For Cc1ccc(C)n1-n1cnc2sc3c(c2c1=O)CCC3 the results were PHOSPHO1 block -2, PvdQ inh 7, HDAC3 inh 3, p-CIP stab down 5, SUMO Mot1 rescue -1 and JMJD2C inh -3.
CCCCNC(=O)c1onc(CSc2ccc(OC)cc2)c1C(=O)O was read as PHOSPHO1 block 98*, PvdQ inh -8, HDAC3 inh -1, p-CIP stab down 0, SUMO Mot1 rescue 12 and JMJD2C inh 8.
For Cc1cc(C(F)(F)F)nn1CC(=O)NNC(=S)Nc1ccc(F)cc1 the results were PHOSPHO1 block 86*, PvdQ inh -9, HDAC3 inh -1, p-CIP stab down -6, SUMO Mot1 rescue 7 and JMJD2C inh 1.
Screening COc1ccc(C(=O)n2c(-c3ccco3)nc3ccccc32)cc1 returned PHOSPHO1 block 21, PvdQ inh -11, HDAC3 inh 43*, p-CIP stab down 8, SUMO Mot1 rescue -28 and JMJD2C inh 0.
COc1cc(C(=O)NCCNC(=O)c2ccco2)cc(OC)c1OC was read as PvdQ inh -7.
`CC(=O)N/N=C(/c1ccccc1)C(O)c1ccccc1` (stereo not drawn) gave PHOSPHO1 block 8, PvdQ inh 12, HDAC3 inh -1, p-CIP stab down -4, SUMO Mot1 rescue 2 and JMJD2C inh -3.
For COc1ccc(CC(=O)NCc2nnc(SCC(=O)Nc3ccccc3)n2C)cc1 the results were PHOSPHO1 block 37, PvdQ inh -2, HDAC3 inh 0, p-CIP stab down -5, SUMO Mot1 rescue -1 and JMJD2C inh -3.
Cc1ccc(-c2ccc(SCC(=O)NC3CCCCC3)nn2)cc1 was read as PHOSPHO1 block 62*, PvdQ inh 3, HDAC3 inh 1, p-CIP stab down 2, SUMO Mot1 rescue 73 and JMJD2C inh -7.
CC(C)Oc1ccc(Cl)cc1Nc1nc(NCCO)nc(N2CCCC2)n1 was read as PvdQ inh -4, HDAC3 inh 28*, SUMO Mot1 rescue 7 and JMJD2C inh -12.
Screening CC(NS(=O)(=O)c1ccc2c(c1)c(=O)n(C)c(=O)n2C)C(=O)NC1CCCCC1 (stereo not drawn) returned PHOSPHO1 block 18, PvdQ inh 9, HDAC3 inh 1, p-CIP stab down -4, SUMO Mot1 rescue -7 and JMJD2C inh 21.
Screening O=C(CSc1nnc(-c2cccnc2)n1-c1ccccc1)N1CCN(c2ccc(F)cc2)CC1 returned PHOSPHO1 block 26, PvdQ inh -15, HDAC3 inh -11, p-CIP stab down 6, SUMO Mot1 rescue -17 and JMJD2C inh -6.
Screening Cc1nc2sc(C(=O)O)c(N)c2c2c1COC(C)(C)C2 returned PHOSPHO1 block 66*, PvdQ inh -6, HDAC3 inh 4, p-CIP stab down 15, SUMO Mot1 rescue -8 and JMJD2C inh -1.
COc1ccc(OC)c(Nc2nc(-c3sc(NC(=O)C(C)(C)C)nc3C)cs2)c1 was read as PHOSPHO1 block 57, PvdQ inh 13, HDAC3 inh 2, p-CIP stab down -6, SUMO Mot1 rescue -5 and JMJD2C inh 7.
O=C(N/N=C/c1coc2ccc(Cl)cc2c1=O)c1ccc(O)cc1 was read as PHOSPHO1 block 26, PvdQ inh -7, HDAC3 inh 97*, p-CIP stab down -1, SUMO Mot1 rescue -3 and JMJD2C inh 4.
For O=C(Cc1ccc(Cl)cc1Cl)Nc1cccc(S(=O)(=O)Nc2ccccc2F)c1 the results were PHOSPHO1 block 74*, PvdQ inh 3, HDAC3 inh -4, p-CIP stab down 12, SUMO Mot1 rescue 60 and JMJD2C inh -2.
`COc1ccc(C(=O)CSc2ncn[nH]2)cc1OC` gave PHOSPHO1 block 77*, PvdQ inh -19, HDAC3 inh 10, p-CIP stab down 9, SUMO Mot1 rescue -31 and JMJD2C inh -8.
